# Screening data from PubChem.
# Most compounds without a hit are left out; they make up all but 7.9% or so of the library.
# HT1080 IDH1KD tx – kills HT-1080 cells with IDH1 knockdown; actives 2% (n = 360,000); HT-1080 IDH1 knockdown viability, ATP luminescence, 48 h; Potency, µM (titrated, usually from 46.1 µM), for inactives: at the top dose activity, negative = toxicity, usual class: cytotoxic;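 further: 0% = DMSO wells and -100% = cell-free medium wells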
#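 Cytotoxicity counter-line: IDH1KD HT-1080, 48 h, CellTiter-Glo. Curves classed by r2, magnitude and activity.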
# HT1080NT lethal – kills 2HG-producing HT-1080-NT fibrosarcoma cells. Potency, µM (doses to about 46.1 µM), for the others: at the top dose activity, negative = less viability, most hits filed as cytotoxic. actives 1.6% (n = 360,000). AID 686970. HT-1080-NT fibrosarcoma viability, CellTiter-Glo ATP luminescence, 48 h;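 further: NT is the 2HG producing partner of a matched IDH1 knockdown line; 0% = DMSO-treated cells and -100% = media-only wells without cells; nearly all actives have a fitted effect of over 55% in size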
#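 A 48-hour cytotoxicity screen used HT-1080-NT cells plated 2 hours before compound delivery. ATP-based CellTiter-Glo luminescence measured viability, normalized to DMSO and no-cell controls.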
# SW480 rereplic – induces DNA re-replication in SW480 colon adenocarcinoma cells; SW480 DNA re-replication, Hoechst DNA content imaging, 48 h; actives 1.8% (n = 340,000); Potency, µM (series often up to 46.1 µM), for inactives: top-dose re-replication activation, most hits filed as activators; AID 624297; further: % of control where 0% means no effect; nearly all actives have a fitted effect of over 55% in size
#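 DNA re-replication was detected as more nuclei of elevated Hoechst intensity after 48 hr exposure to compound (23 nL pinned per well of 250 cells).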
# KB-3-1 cytotox – KB-3-1 parental cell cytotoxicity. KB-3-1 viability, CellTiter-Glo ATP luminescence, 72 h. Potency, µM (titrated, usually from 46.1 µM), actives largely listed as cytotoxic. actives 1.4% (n = 400,000); further: on the % scale 0 is the no-effect control and ±100 the full control effect; nearly all actives have a fitted effect of over 60% in size
#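 Here the drug-naive KB-3-1 line serves as comparator for MDR sub-line selectivity; cells received compound titrations, 72 h at 37 °C, then CellTiter-Glo readout.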
# KB-V1 cytotox – kills drug-selected multidrug resistant KB-V1 cells; AID 1347076; actives 3.4% (n = 400,000); KB-V1 MDR cells viability, CellTiter-Glo, 72 h; Potency, µM (titrated, usually from 46.1 µM), usual class: cytotoxic; further: on the % scale 0 is the no-effect control and ±100 the full control effect; nearly all actives have a fitted effect of over 60% in size
#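 Cells of the MDR subline KB-V1 are plated, dosed with compound at multiple concentrations, and incubated 72 h at 37 degrees C; CellTiter-Glo is then added and luminescence read after 10 min.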
# MCF10A rerep – DNA re-replication induction in MCF 10a cells; MCF 10A DNA re-replication, Hoechst nuclear intensity, 48 h; Potency, µM (titrated, usually from 46.1 µM), for inactives: at the top dose activity, positive = re-replication, hits mostly activators; actives 2.9% (n = 350,000); AID 624296; further: % of control where 0% means no effect; nearly all actives have a fitted effect of over 50% in size
# Active calls of the source: *; i = inactive; ? = inconclusive; / = no result shown; [ ] = remark or other dose. The call rests on the fitted dose curve; in most records, active means well fitted curve in the direction sought with a large enough effect; inconclusive means small, poorly fitted or top-dose-only effect, or another doubt; inactive means no such curve, though single readings can be large; an effect the other way counts as inactive or inconclusive. Potency means the concentration at half of the fitted maximal effect.
SMILES,HT1080 IDH1KD tx,HT1080NT lethal,SW480 rereplic,KB-3-1 cytotox,KB-V1 cytotox,MCF10A rerep
CCCn1c(=N)n(CC(=O)c2ccc(Cl)cc2)c2ccccc21,?,?,14%,?,?,?
O=C(Nc1ncccc1O)c1ccc2c(c1)OCCO2,-3%,-9%,18%,4.1µM*,?,11%
CCOc1ccc(-c2nn(CC(=O)NC3CCCC3)c3c2cnc2ccc(F)cc23)cc1,/,/,/,i,i,/
CCCCCCCCCC[n+]1ccc(/C=C/c2c[nH]c3ccccc23)c2ccccc21,/,/,/,8.2µM*,?,/
Cc1cccc(NC(=O)c2oc3ccccc3c2NC(=O)Cc2coc3c(C)c(C)ccc23)c1,/,/,/,i,?,/
CC1CCCN(S(=O)(=O)c2ccc(N3CCCCS3(=O)=O)cc2)C1 (stereo not given),/,/,/,i,i,/
O=C1CN(C(=O)c2cccc(Br)c2)c2ccccc2N1,?,15µM*,?,5.8µM*,10µM*,23µM*
C/C(=N/Nc1ccc(C(=O)O)cc1)c1ccc2c(c1)Nc1ccccc1S2,-21%,-9%,18µM*,i,i,16µM*
CC(NC(=O)CCC(=O)NC(C)c1ccccc1)c1ccccc1 (stereo not given),-2%,-22%,?,i,i,-3%
Cc1ccc(S(=O)(=O)N2CCN(C(=O)CCC(=O)Nc3ccc(Br)c(C)c3)CC2)cc1,-15%,-1%,0%,i,13µM*,-2%
CCN(CC)c1ccc2cc(S(=O)(=O)c3ccc(C)cc3)c(=O)oc2c1,5%,15%,3.3µM*,i,i,2.6µM*
COc1cc(C2CC(=O)N(c3ccc(C)cc3)C(=O)C2)cc(OC)c1OC,?,3.3µM*,3.7µM*,4.6µM*,4.6µM*,6.5µM*
CC(NC(=O)C(Cc1ccccc1)N1C(=O)C2C3CCC(C3)C2C1=O)c1ccccc1 (stereo not given),16%,17%,1%,i,7.3µM*,-2%
Cc1ccc(S(=O)(=O)Nc2nc3ccc(N)cc3s2)cc1,12%,19%,-7%,i,i,-4%
Cc1cc(C)c2sc(N(Cc3cccnc3)C(=O)CCS(=O)(=O)c3ccccc3)nc2c1,/,/,/,i,i,/
Cc1ccc(C(=O)N2CCCCCC2)cc1S(=O)(=O)Nc1ccccc1,0%,4%,-5%,i,?,2%
Cc1cc(C)cc(OCc2nc3ncc(Br)cc3[nH]2)c1,?,?,5.2µM*,1.3µM*,1µM*,?
CN(c1cccc(NC(=O)CN(c2cccc(Cl)c2)S(=O)(=O)c2ccc(Cl)cc2)c1)S(C)(=O)=O,-20%,-15%,/,?,18µM*,17%
CC(C)c1cc(Cn2c3ccccc3c(=O)n2C(C)Cn2cc(-c3ccc(C(C)(C)C)cc3)nn2)on1 (stereo not given),?,?,/,i,?,/
CCCN1CCN(CCCNC(=O)c2cnn(-c3ccc(F)cc3)c2-n2cccc2)CC1,/,/,/,i,i,/
Cc1ccc(-c2nc(-c3cc4cccc(OCc5cccc(F)c5)c4oc3=O)no2)cc1,/,/,/,i,i,/
COc1ccc2nc(NCCO)[nH]c2c1,-1%,-3%,2%,i,i,-18%
Cc1nc2c3cc(F)ccc3n(Cc3ccccc3)c2s1,?,?,?,16µM*,?,19%
COCc1cc(C)n(CC(=O)Nc2ccc(NC(C)=O)cc2)c(=O)c1C#N,/,/,/,i,i,/
Cc1cc(C)cc(CC(Cc2nc3ccccc3[nH]2)c2nc3ccccc3[nH]2)c1 (stereo not given),?,18µM*,-3%[9.22 µM],16µM*,i,?
SMILES,HT1080 IDH1KD tx,HT1080NT lethal,SW480 rereplic,KB-3-1 cytotox,KB-V1 cytotox,MCF10A rerep
Cc1ccc(C(=O)c2ccccc2C(=O)OCC(=O)Nc2ccc(SC(F)F)cc2)cc1,?,-16%,22%,i,12µM*,?
Cc1ccc(OCc2ccc(C(=O)Nc3nc4ccccc4n3Cc3ccccc3)o2)c([N+](=O)[O-])c1,?,?,?,i,?,13µM*
Cc1c(NC(=O)/C(C#N)=C/c2ccc(-c3cccc(Cl)c3)o2)c(=O)n(-c2ccccc2)n1C,-21%,-30%,?,?,9.2µM*,?
Cc1ccc(CN(C(=O)c2ccc([N+](=O)[O-])cc2)c2ccccn2)cc1,/,/,/,i,i,/
O=C(CCN1C(=O)/C(=C/c2ccccc2F)SC1=S)NCCCn1ccnc1,0%,1%,-6%,i,i,21µM*
CCN(CC)Cc1c(O)ccc2c(=O)c(-c3ccc(Cl)cc3)coc12,-1%,-2%,-13%,i,i,?
O=C1CCCN1c1ccc(S(=O)(=O)NCCc2ccc(Cl)cc2)cc1,?,-18%,-2%,i,18µM*,5%
CCCc1ccc(-c2cc(C(=O)N/N=C/c3ccc([N+](=O)[O-])o3)c3ccccc3n2)cc1,6.5µM*,7.3µM*,7.1µM*,12µM*,8.2µM*,5µM*
CCN(CC)CCSc1nnc2c3cc(C)ccc3n(Cc3ccccc3)c2n1,23µM*,16µM*,29%,i,i,?
Nc1nc2ccccc2n1S(=O)(=O)c1ccc(Cl)cc1,-6%,-9%,/,i,i,/
COc1ccc(CCNC(=O)C2CC(=O)N(c3ccc(C)cc3)C2)cc1OC (stereo not given),-8%,16%,4%,i,i,-7%
COc1ccc(C(=O)NCCS(=O)(=O)N(C)C2CCCCC2)cc1,1%,10%,-2%,i,18µM*,3%
CCN1CCN(c2ncc3c(n2)CCN(Cc2sccc2C)C3)CC1,/,/,/,i,i,/
Cc1onc(-c2ccccc2)c1C(=O)OCc1nnc(-c2ccc([N+](=O)[O-])cc2)o1,-4%,2%,-5%,i,15µM*,11%
CCC(=O)Nc1cccc(NC(=O)c2ccc(C)c([N+](=O)[O-])c2)c1,8%,4%,1%,i,15µM*,22%
Cn1c(SCC(=O)NCc2ccco2)nnc1-c1ccc(NC(=O)c2ccccc2)cc1,/,/,/,i,i,/
O=[N+]([O-])c1ccc(C=NNc2ccc(S(=O)(=O)O)cc2)cc1,6%,1%,-2%,i,i,1%
O=C(c1c(Cl)nc2sccn12)N1CCN(c2cccc(Cl)c2)CC1,3.3µM*,?,2.9µM*,1.6µM*,?,4.1µM*
